Experimental findings from PubChem BioAssay (NCI) are described below.

The panel holds about 83,000 compounds, 20% with a hit somewhere; the sample as a whole holds those more often.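 Negative percent growth values reflect cell death: -40 means 40% of the cells present at the start died, and -100 means all died.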 Values without a mark were called inactive. The source made the active and inactive calls. How the source made its calls: active means growth percent below 10; inactive means the rest.

This test concerns MDA-MB-468 breast. The test can be described thus: NCI-60 one-dose screen, 48 h (100 = growth as untreated, 0 = no growth, -100 = all killed). Conditions: 10 µM unless noted.
As for `Oc1c(Cl)cc(Cl)c(Cl)c1CNCCNCc1c(O)c(Cl)cc(Cl)c1Cl`, the growth is 2.91% (active). For the compound `Ic1cccs1`, the growth was 103%. With `Cc1ccc(S(=O)(=O)C2=C3C(=C(c4ccccc4)c4ccccc43)CN(S(=O)(=O)c3ccc(C)cc3)C2)cc1`, the growth is 51%. As for `COc1ccc(-c2cc(-c3ccc(Cl)cc3)c(C#N)c(=O)n2Cc2ccc(C(=O)Nc3ccccc3N)cc2)cc1`, the growth is 63.8%. Next, `C#CCN1C(=O)c2ccccc2N(CC#C)C12CCN(Cc1cn(CC(=O)Nc3ccccc3C(N)=O)nn1)CC2`: 72.6%; `CN(C)CCCNc1c2ccccc2nc2c1oc1ccc(Cl)cc12`: 5.14% (active). As to `Cn1ccnc1C(=O)/C=C/c1ccc(C(=O)Nc2c(F)c(F)c(F)c(F)c2F)cc1`, the growth is -16.7% (active).

With `CCCCCCCCCCCCOC(=O)/C=C\C(=O)NC(N)=O`, the growth is 82.1%. Take `CN(c1ncccc1CNc1nc(Nc2ccc3c(c2)CC(=O)N3)ncc1C(F)(F)F)S(C)(=O)=O`: the growth was -44.5% (active).

For `CN(C)c1ccc(-c2ccc3c(c2)c(-c2ccccc2)nc(=O)n3C)cn1`, the growth was 5.69% (active). Next, `CC(C)(C)NC/C(=C\c1ccccc1)C(=O)c1ccccc1`: -50.5% (active); `CCOC(=O)C1=C(C)N=C2SC=C(c3ccccc3)N2[C@H]1c1cn[nH]c1-c1ccc(Cl)cc1`: 22.4%; `CN1C(=O)/C(=C/c2ccc(C(=O)Nc3ncc(Cc4cccc(Cl)c4)s3)cc2)SC1=S`: 37.7%.

Turning to `O=C(/C=C/c1cccc(C(F)(F)F)c1)Nc1cccc(C(F)(F)F)c1`, the growth is 55.6%. On to `O=C1CC(c2nc3ccccc3[nH]2)CN1C1CCCCC1` (stereo not given), for which the growth was 110%.

On to `C=C(C)[C@@H]1CC[C@]2(C(=O)OC)CC[C@]3(C)[C@H](CC[C@@H]4[C@@](C)(CC/C(N)=N/O)[C@H](C(=C)C)CC[C@]43C)[C@@H]12`, for which the growth is 99.5%.

For `COC1=C(OC)C(=O)C=CC1=O`, the growth is 105%. For `NS(=O)(=O)c1ccc(Nc2nc(N/N=C/c3c[nH]c4ccccc34)nc(Nc3ccccc3)n2)cc1`, the growth was 52.7%. For the compound `O=C(N/N=C/c1ccc([N+](=O)[O-])s1)c1[nH]c2ccc(Br)cc2c1-c1ccccc1`, the growth was 24.8%. Turning to `NS(=O)(=O)c1ccc(N2N=C(c3ccccc3)CCC2=O)cc1`, the growth was 96.3%.

For the compound `O=C(Oc1ccc[nH]c1=O)c1cccc(Cl)c1`, the growth was 89.8%.

As to `O=C1/C=C/[C@@H](O)[C@@H]2C[C@@H](O)C[C@H]2/C=C/CCC[C@H](CCc2ccc3ncccc3c2)O1`, the growth was -5.95% (active).

As to `FC(F)(F)c1cccc([Si](F)(c2cccc(C(F)(F)F)c2)c2cccc(C(F)(F)F)c2)c1`, the growth is 54.4%.

With `NNC(=O)c1ccc(-n2nc(-c3ccccc3)c3ccccc32)cc1`, the growth was 38.3%. Next, `CC(=O)O[C@H]1CC[C@@]2(C)C(=CC[C@@H]3[C@@H]2CC[C@]2(C)C(=O)N(O)C(=O)C[C@@H]32)C1`: 83.6%; `Brc1ccc(Oc2ccc(Nc3ncnc4onc(-c5ccccc5)c34)cc2)cc1`: 103%. Take `C=C(C)[C@@H]1C[C@H](O)Cc2cc(Cl)cc(Cl)c2N1`: the growth is 97.5%. For `COc1cccc(/C=C2\Oc3cc(OCCN4CCCC4)ccc3C2=O)c1`, the growth is 82.8%. With `C=C(C)[C@@H]1CC[C@]2(C)[C@H](CC=C3[C@@H]4CC(C)(C)CC[C@]4(C(=O)NCC#CCN4CCN(C)CC4)CC[C@]32C)[C@@]1(C)CCC#N`, the growth was 47.9%. As for `C=C1C(=O)O[C@@H]2[C@@H]3O[C@@](C)(CC/C=C(\C)CCC[C@@H]2C)[C@H](O)C[C@@H]13`, the growth was -24.9% (active). For the compound `COc1cc(-c2cncn2-c2ccc(-c3nc4ccc(F)cc4s3)cc2)ccc1F`, the growth is 56.8%.

Regarding `O=C1CCC(=O)N1C1CCCCC1`, the growth was 97%.

Turning to `Cc1noc(C)c1CSc1ccccc1C(=O)N1CCN(c2cccc(C(F)(F)F)c2)CC1`, the growth was 38.1%. To `Cn1cc(-c2csc(-c3cn(C)c4ccc(F)cc34)n2)c2cnccc21` belongs -49.2% (active); to `Cc1cc2nc(C(Cl)Cl)nc(-c3ccco3)n2n1`, -34% (active). Consider `Cc1ccc(S(=O)(=O)Nc2c(Br)cc(Br)cc2C(N)=O)cc1`, for which the growth was 102%. As for `CNC(=O)c1cn2c3c(c(N4CCN(C)CC4)c(F)cc3c1=O)OC[C@@H]2C`, the growth is 97.7%. In the case of `C=CCn1c(C)nc2cc(Nc3nc(Cl)nc4ccccc34)ccc21`, the growth was 83.7%. Regarding `O=C1/C(=C/N2N=C(c3ccc(Cl)cc3)CC2c2ccccc2O)SC(=S)N1c1cccc(C(F)(F)F)c1` (stereo not given), the growth is 62.2%.

In the case of `O=C(N/N=C/c1ccc(Cl)cc1)c1[nH]c2ccc(Cl)cc2c1-c1ccccc1`, the growth is 33.7%.
